The values that follow come from PubChem BioAssay (NCATS).

Records with an inconclusive call do not appear. A call without a number means that no potency is given here. Activity calls are given as the source filed them. Unless noted, calls come from the whole dose curve; as a rule, active = well fitted inhibition curve with a large enough effect; inconclusive = small, poorly fitted or top-dose-only effect; inactive = no such curve, though single readings can be large or run the other way.

T1 sequence (P78324 whole entry, looked up): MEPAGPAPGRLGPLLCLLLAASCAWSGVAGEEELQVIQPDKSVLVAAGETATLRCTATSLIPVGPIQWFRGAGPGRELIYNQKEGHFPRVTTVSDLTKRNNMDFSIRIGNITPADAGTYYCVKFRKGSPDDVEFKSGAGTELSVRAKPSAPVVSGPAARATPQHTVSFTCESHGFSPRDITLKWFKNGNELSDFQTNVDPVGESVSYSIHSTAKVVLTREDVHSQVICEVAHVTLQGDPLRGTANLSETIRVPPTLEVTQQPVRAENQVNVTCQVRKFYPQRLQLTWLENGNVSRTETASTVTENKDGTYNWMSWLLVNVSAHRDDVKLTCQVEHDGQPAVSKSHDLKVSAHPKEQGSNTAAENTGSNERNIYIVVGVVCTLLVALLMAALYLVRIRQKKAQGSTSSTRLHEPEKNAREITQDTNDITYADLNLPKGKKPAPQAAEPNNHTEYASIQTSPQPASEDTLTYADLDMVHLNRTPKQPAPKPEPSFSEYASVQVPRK
T1 sequence (Q08722 whole entry, looked up): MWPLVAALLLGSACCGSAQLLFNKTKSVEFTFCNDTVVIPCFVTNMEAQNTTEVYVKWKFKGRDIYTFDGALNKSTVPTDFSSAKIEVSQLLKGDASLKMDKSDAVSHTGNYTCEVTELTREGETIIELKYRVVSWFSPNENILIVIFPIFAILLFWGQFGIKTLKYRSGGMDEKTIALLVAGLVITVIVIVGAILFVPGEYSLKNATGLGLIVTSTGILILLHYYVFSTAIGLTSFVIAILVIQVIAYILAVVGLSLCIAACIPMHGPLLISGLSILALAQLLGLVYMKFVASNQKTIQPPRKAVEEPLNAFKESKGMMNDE

System in one test: not listed separately
Briefly: NS1 protein of Zika virus - qHTS assay to identify small molecule inhibitors in human HEK 293 cells (AID 1347053). Note: nearly all actives have a fitted effect of over 55% in size. Note: potency is the fitted concentration of half-maximal effect. The settings on record: HEK293 ZIKV MR766 infection, NS1 TR-FRET, 24 h; series mostly up to 46.1 µM. The gist of the method:
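HEK 293; 20 h pre-culture, 37 C/5% CO2; cpd 1 h pre-infection; ZIKV MR766, MOI = 0.5, 24 h, 37 C; TR-FRET NS1 readout (two anti-NS1 Abs); norm. to no-virus vs infected.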
A general note: qHTS replaces the single test concentration by a dilution series.
As for `CN[C@@H](C)C(=O)N[C@H]1CN(C(=O)CC(C)C)CC[C@H]2CC[C@@H](C(=O)NC(c3ccccc3)c3ccccc3)N2C1=O`, the Potency entry is “inactive”.
For `O=C(NOCC(O)CO)c1cc(Br)c(F)c(F)c1Nc1ccc(I)cc1F` (configuration not stated), the Potency result was “inactive”.
The same measure, in the same setting: with `O=C1C[C@@H](c2ccc(O)cc2)Oc2cc(O)cc(O)c21` the entry was “inactive”.
On the same count and under the same terms, with `COc1ccccc1N1CCN(CCCNc2cc(=O)n(C)c(=O)n2C)CC1` the entry was “inactive”.
As for `CC(C)(C)c1ccc(C(O)CCCN2CCC(C(O)(c3ccccc3)c3ccccc3)CC2)cc1` (configuration not stated), the Potency entry is “inactive”.
Still for that read-out and setting: with `CC(=O)N[C@@H](CS)C(=O)O` the entry was “inactive”; with `NC(N)=Nc1nc(CSCC/C(N)=N/S(N)(=O)=O)cs1`, “inactive”; with `NC1=N[C@@]2(c3cc(NC(=O)c4ccc(F)cn4)ccc3F)COC[C@@H]2CS1`, “inactive”.
Still for that read-out and setting: then `C=C1C(=O)OC2C=C(C)CCC=C(C)CCC12` (configuration not stated), with “inactive”; and `CCCNC(=O)NS(=O)(=O)c1ccc(Cl)cc1`, with “inactive”.
Same read-out and setting: then `O=C(O)C(O)Cc1ccc(O)c(O)c1` (configuration not stated), with “inactive”; and `O=C1NC(=O)C(c2ccccc2)(c2ccccc2)N1`, with “inactive”; and `CC(C)C[C@H](CC(=O)O)C(=O)N[C@@H](Cc1c[nH]c2ccccc12)C(=O)N[C@@H](C)c1ccccc1`, with “inactive”.
Regarding `CC(C)C(C)C=CC(C)C1CCC2C3=CC=C4CC(O)CCC4(C)C3CCC21C` (configuration not stated), the Potency entry is “inactive”.
The same measure, in the same setting: then `CC(C)NCC(O)COc1cccc2[nH]ccc12` (configuration not stated), with “inactive”; and `C[C@@H](O)[C@H]1C(=O)N2C(C(=O)O)=C(S[C@@H]3CN[C@H](C(=O)N(C)C)C3)[C@H](C)[C@H]12`, with “inactive”; and `COc1ccc2c3c1OC1C[C@@H](O)C=C[C@@]31CCN(C)C2` (some centres not stated), with “inactive”.
On the same count and under the same terms, then `O=C(O)[C@H]1O[C@H](Oc2cc3oc(-c4ccccc4)cc(=O)c3c(O)c2O)[C@H](O)[C@@H](O)[C@H]1O`, with “inactive”; and `Clc1cc(Cl)cc(CNc2ncncc2-c2ccc3c(c2)OCO3)c1`, with 18700 nM (active); and `N[C@H](CSC(c1ccccc1)(c1ccccc1)c1ccccc1)C(=O)O`, with “inactive”.
Same read-out and setting: with `CCN(CC)C(=O)c1ccc(O)c(OC)c1` the entry was “inactive”; with `CC(C)(C)OC(=O)N[C@H]1CCCCCC=C[C@@H]2C[C@@]2(C(=O)NS(=O)(=O)C2CC2)NC(=O)[C@@H]2C[C@@H](OC(=O)N3Cc4cccc(F)c4C3)CN2C1=O`, “inactive”.
`O=c1cc(-c2ccc(O)cc2)oc2cc(O)cc(O)c12`: the Potency result was “inactive”.
Still for that read-out and setting: with `CC(=O)c1ccc(S(=O)(=O)NC(=O)NC2CCCCC2)cc1` the entry was “inactive”.
Same read-out and setting: then `CC1(C)CCC2=C(O1)c1ccccc1C(=O)C2=O`, with “inactive”; and `C[C@]12CC[C@@H]3c4ccc(O)cc4CC[C@H]3[C@H]1C[C@@H](O)[C@H]2O`, with “inactive”; and `CN(C[C@@H]1COCCO1)S(=O)(=O)Nc1ccc2ccc3ncc(-c4cnn(C)c4)cc3c(=O)c2c1`, with “inactive”.
For `O=C1c2ccccc2-[n+]2ccc3c([nH]c4ccccc43)c21`, the Potency is 1050 nM (active).
Same read-out and setting: with `COc1cc(O)c2c(c1)C(=O)c1cc(C)cc(O)c1C2=O` the entry was “inactive”; with `C[C@@H]1CCN(C(=O)CC#N)C[C@H]1N(C)c1ncnc2[nH]ccc12`, “inactive”; with `Cc1[nH]c(C=C2C(=O)Nc3ccc(S(=O)(=O)Cc4c(Cl)cccc4Cl)cc32)c(C)c1C(=O)N1CCC[C@H]1CN1CCCC1`, “inactive”.
On the same count and under the same terms, then `CN(C)CCC(c1ccccc1)c1ccccn1` (configuration not stated), with “inactive”; and `CC(C)n1nc(-c2ccc3oc(N)nc3c2)c2c(N)ncnc21`, with 20.9 nM (active).
On the same count and under the same terms, with `COc1ccc(-c2coc3cc(O)ccc3c2=O)cc1` the entry was “inactive”; with `Cn1cc(C=C2C(=O)Nc3cccnc32)c2ccccc21`, “inactive”.

The target in the next test is T1, Tyrosine-protein phosphatase non-receptor type substrate 1 (Homo sapiens) + Leukocyte surface antigen CD47 (Homo sapiens) (UniProt P78324+Q08722). As to the kind of experiment: CD47-SIRPalpha protein protein interaction - LANCE assay qHTS validation (AID 1347057; active = well fitted curve in the direction sought with a large enough effect in the signal ratio, with a control signal flat, not every such curve was filed as active; the % refers to the signal ratio). The settings on record: Recombinant CD47-His / biotin-SIRPalpha, TR-FRET ratio; series mostly up to 38.3 µM. The gist of the method:
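First, His-tagged CD47 and Eu-labelled anti-His antibody met the compound for 30 min; next, site-specifically biotinylated SIRPalpha was added for 30 min; finally streptavidin-APC was added before reading the TR-FRET ratio.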
In general terms: In TR-FRET formats the signal depends on donor and acceptor labels being close together.
Turning to `COc1ccccc1N1CCN(CCCNc2cc(=O)n(C)c(=O)n2C)CC1`, the result was inactive.
On the same count and under the same terms, with `CC(C)(C)c1ccc(C(O)CCCN2CCC(C(O)(c3ccccc3)c3ccccc3)CC2)cc1` (configuration not stated) the entry was “inactive”; with `CC(=O)N[C@@H](CS)C(=O)O`, “inactive”.
Same read-out and setting: with `NC(N)=Nc1nc(CSCC/C(N)=N/S(N)(=O)=O)cs1` the entry was “inactive”; with `CCCNC(=O)NS(=O)(=O)c1ccc(Cl)cc1`, “inactive”.
In the case of `O=C1NC(=O)C(c2ccccc2)(c2ccccc2)N1`, the outcome was inactive.
Still for that read-out and setting: with `CC(C)NCC(O)COc1cccc2[nH]ccc12` (configuration not stated) the entry was “inactive”; with `CCN(CC)C(=O)c1ccc(O)c(OC)c1`, “inactive”; with `O=c1cc(-c2ccc(O)cc2)oc2cc(O)cc(O)c12`, “inactive”.
Same read-out and setting: with `CC(=O)c1ccc(S(=O)(=O)NC(=O)NC2CCCCC2)cc1` the entry was “inactive”; with `CC1(C)CCC2=C(O1)c1ccccc1C(=O)C2=O`, “inactive”; with `CN(C)CCC(c1ccccc1)c1ccccn1` (configuration not stated), “inactive”.

For the next test, the target named is T1, Tyrosine-protein phosphatase non-receptor type substrate 1 (Homo sapiens) + Leukocyte surface antigen CD47 (Homo sapiens). Briefly: CD47-SIRPalpha protein protein interaction - HTRF assay qHTS validation (AID 1347058; active = well fitted curve in the direction sought with a large enough effect in the signal ratio, not every such curve was filed as active; the % refers to the signal ratio;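 note: recombinant soluble extracellular CD47 with His tag and biotinylated SIRPalpha domains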). The conditions noted are these: TR-FRET HTRF CD47-His / biotin-SIRPalpha binding, ratio 665/615; series mostly up to 38.3 µM. In outline:
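TR-FRET read (Ch1/Ch2 ratio) of soluble extracellular CD47 and Avi-biotinylated SIRPalpha domains in PBS pH 7.4 with 0.05% IGEPAL; 7-point compound titration. Sequential 30 min room-temperature steps; non-biotinylated SIRPalpha as control inhibitor.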
Regarding `COc1ccccc1N1CCN(CCCNc2cc(=O)n(C)c(=O)n2C)CC1`, the outcome was inactive.
Consider `CC(C)(C)c1ccc(C(O)CCCN2CCC(C(O)(c3ccccc3)c3ccccc3)CC2)cc1` (configuration not stated), for which the result was inactive.
As for `CC(=O)N[C@@H](CS)C(=O)O`, the outcome was inactive.
For `NC(N)=Nc1nc(CSCC/C(N)=N/S(N)(=O)=O)cs1`, the outcome was inactive.
On the same count and under the same terms, then `CCCNC(=O)NS(=O)(=O)c1ccc(Cl)cc1`, with “inactive”; and `O=C1NC(=O)C(c2ccccc2)(c2ccccc2)N1`, with “inactive”.
Same read-out and setting: with `CC(C)NCC(O)COc1cccc2[nH]ccc12` (configuration not stated) the entry was “inactive”; with `CCN(CC)C(=O)c1ccc(O)c(OC)c1`, “inactive”; with `CC(=O)c1ccc(S(=O)(=O)NC(=O)NC2CCCCC2)cc1`, “inactive”.
On to `CN(C)CCC(c1ccccc1)c1ccccn1` (configuration not stated), for which the outcome was inactive.
